Drawing on PubChem BioAssay (NCI), this text covers growth for 7 compounds.

Common to all, as to test: NCI-60 one-dose screen, 48 h (100 = growth as untreated, 0 = no growth, -100 = all killed)
Experiment [1] has as its system DU-145 prostate. The settings on record: 10 µM unless noted.
Experiment [2] has as its system K-562 leukemia. The settings on record: 10 µM unless noted.
In experiment [3] the test system is MALME-3M melanoma. To be noted: 10 µM unless noted.
Experiment [4] relates to MDA-MB-231 breast. The settings on record: 10 µM unless noted.
For experiment [5], the system named is RXF 393 renal. The settings on record: 10 µM unless noted.
For experiment [6], the system named is SF-268 CNS. The settings on record: 10 µM unless noted.
Experiment [7] concerns SF-295 CNS. The settings on record: 10 µM unless noted.
Experiment [8] concerns SF-539 CNS. The settings on record: 10 µM unless noted.
For experiment [9], the system named is UACC-257 melanoma. The settings on record: 10 µM unless noted.
Experiment [10] relates to M14 melanoma. To be noted: 10 µM unless noted.
Experiment [11] deals with HCT-15 colon. The settings on record: 10 µM unless noted.
For experiment [12], the system named is HT29 colon. The settings on record: 10 µM unless noted.
The subject of experiment [13] is SNB-75 CNS. To be noted: 10 µM unless noted.
The subject of experiment [14] is SNB-19 CNS. The settings on record: 10 µM unless noted.
For experiment [15], the system named is U251 CNS. To be noted: 10 µM unless noted.
Experiment [16] has as its system PC-3 prostate. The settings on record: 10 µM unless noted.
Experiment [17] has as its system SK-MEL-5 melanoma. To be noted: 10 µM unless noted.
In experiment [18] the test system is UACC-62 melanoma. To be noted: 10 µM unless noted.
The subject of experiment [19] is LOX IMVI melanoma. To be noted: 10 µM.
The test system of experiment [20] is SK-MEL-28 melanoma. To be noted: 10 µM unless noted.

This is part of a sample that, as a whole, favours compounds with a hit. Of some 83,000 tested, about 20% had one in any assay.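 Cell lines were cultured in 96-well plates, exposed to a single compound concentration, and assessed for percent growth 48 hours later.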 Values without a mark were called inactive. Calls of active or inactive are those of the source. How the source made its calls: active means growth percent below 10; inactive means the rest.

As to `CNS(=O)(=O)c1ccc(Nc2ccc(C(F)(F)F)cc2)c(-c2cn(C)cn2)c1`, the growth in experiment [1] was 62.3%; in [2], 21.5%; in [3], 68.1%; in experiment [4], 60.3%; in experiment [5], 52.1%; in [6], 41.5%. Also, the growth is 43.7% in experiment [7]; 64.4% in [8]; 64% in experiment [9]; 49.8% in experiment [10]; 34.5% in [11]; 49.6% in experiment [12]. Besides, the growth in [13] was 90.9%; in [14], 49.5%; in [15], 51.1%; in experiment [16], 57.6%; in experiment [17] it was 60.1%; in experiment [18], 37.1%. Moreover, the growth was 43.1% in experiment [19] and 74.8% in experiment [20].
Consider `O=C(CSc1nc2ccccc2c(=O)[nH]1)NCCN1CCCCC1`, for which the growth in [1] was 106%; in experiment [2], 98.9%; in experiment [3] it was 97.3%; in experiment [4] it was 100%; in [5], 115%; in experiment [6], 92.9%. For the same compound, the growth in experiment [7] is 103%; in experiment [8], 91%; in experiment [9], 97.3%; in [10], 94.4%; in experiment [11], 97.5%; in [12], 108%. Moreover, the growth in [13] was 79.1%; in experiment [14], 94.6%; in [15], 98.7%; in experiment [16], 91.2%; in experiment [17], 100%; in [18] it was 90.7%. In addition, the results for the growth in experiment [19] and in experiment [20] were 98.3% and 98.7%, respectively.
For `COc1cc2oc(-c3cccc(NC(=O)[C@H](CC(N)=O)NC(=O)OC(C)(C)C)c3)cc(=O)c2c(OC)c1OC`, the growth in experiment [1] was 97.1%; in experiment [2], 77.1%; in experiment [3], 107%; in experiment [4], 97.7%; in experiment [5], 69.4%; in experiment [6] it was 90.2%. The growth was 103% in [7]; 78% in [8]; 112% in [9]; 115% in [10]; 99.8% in [11]; 97.8% in experiment [12]. For the same compound, the growth in experiment [13] was 95.9%; in [14] it was 96%; in experiment [15], 90.1%; in experiment [16] it was 75.8%; in experiment [17], 87.6%; in [18] it was 82%. Further, the values for the growth in [19] and in [20] were 81.5% and 94%, respectively.
Consider `CC1CN(c2oc(-c3ccc([N+](=O)[O-])cc3)nc2C#N)CC(C)O1` (stereo not given), for which the growth in experiment [1] was 117%; in [2], 105%; in experiment [3], 95.7%; in [4], 95.9%; in [5], 108%; in [6], 107%. Moreover, the growth in [7] was 95.5%; in experiment [8], 93.9%; in experiment [9], 102%; in [10], 103%; in [11], 97.1%; in [12], 112%. The growth in experiment [13] was 98.8%; in experiment [14] it was 92.2%; in experiment [15] it was 104%; in experiment [16], 96.7%; in experiment [17] it was 104%; in experiment [18] it was 84%. The figures for the growth in experiment [19] and in [20] were 95.6% and 105%, respectively.
As for `Cc1cccc(NC(=O)CN2CCN(c3ncnc4c3cnn4-c3ccccc3)CC2)c1`, the growth in [1] was 96.7%; in experiment [2] it was 67.5%; in [3], 99.4%; in experiment [4], 87.4%; in experiment [5] it was 90%; in experiment [6], 88.4%. Also, the growth in experiment [7] is 117%; in experiment [8] it was 102%; in experiment [9], 102%; in [10], 94.4%; in experiment [11], 55.4%; in experiment [12], 76.1%. Also, the growth in experiment [13] was 100%; in [14] it was 83.1%; in experiment [15], 89%; in [16] it was 63.1%; in experiment [17], 78.5%; in experiment [18] it was 67.9%. Further, the growth in experiment [19] is 88.1%; in [20], 90.1%.
Regarding `Cn1cc(-c2cc(N)n3nc(-c4cn(C)c5ccc(Cl)cc45)cc3n2)c2ccccc21`, the growth in [1] was 111%; in experiment [2], 108%; in [3], 104%; in [4], 107%; in [5], 115%; in [6] it was 107%. Also, the growth is 97.2% in [7]; 105% in [8]; 102% in [9]; 102% in experiment [10]; 100% in experiment [11]; 105% in [12]. In addition, the growth is 89% in [13]; 108% in experiment [14]; 103% in experiment [15]; 110% in experiment [16]; 98.5% in experiment [17]; 98.2% in experiment [18]. In addition, the growth was 110% in [19] and 97.4% in experiment [20].
On to `COc1c(F)ccc(C(=O)Nc2ccc3nc(NC(=O)C4CCCN(S(=O)(=O)C5CC5)C4)sc3c2)c1F` (stereo not given), for which the growth was 66.8% in experiment [1]; 20.5% in experiment [2]; 43.5% in [3]; 46.7% in experiment [4]; -4.35% (active) in [5]; 76.2% in [6]. Further, the growth in [7] was 18.1%; in [8], 37.6%; in experiment [9], 20.9%; in experiment [10], 50.3%; in [11], 34%; in [12], 44.1%. The growth is 56.3% in experiment [13]; 63.5% in experiment [14]; 47.6% in [15]; 39.1% in experiment [16]; -43.8% (active) in [17]; 44.7% in experiment [18]. The growth in experiment [19] was 24.5%; in experiment [20], 56.2%.
